The full list was thinned out, with hits kept by preference.
Tb PYK inh – inhibitors of Trypanosoma brucei pyruvate kinase; TbPYK enzyme, Kinase-Glo Plus ATP luminescence, 45 min; Potency, µM (titrated, usually from 76.8 µM), without a hit: top-dose activity, negative = inhibition, usual class: inhibitors; 410,000 compounds, 0.12% hits; AID 624173; also: potency is read from the fitted curve at half-maximal effect; % is scaled to controls: 0 for no effect and ±100 for the full control effect; nearly all actives have a fitted effect of over 50% in size
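Readout: single end-point luminescence (Kinase-Glo Plus, 10 min). Reaction conditions were TbPYK/substrate plus 130 uM ADP, 45 min at RT, pH 7.2 TEA buffer. No-enzyme wells served as controls, and data were normalized before concentration-response fitting.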
FBPA Giardia inh – Giardia lamblia aldolase inhibition; A8B2U2; purified Giardia FBPA; Potency, µM (highest dose often 59.6 µM), without a hit: top-dose activity, negative = inhibition, hits mostly inhibitors; 290,000 compounds, 0.71% hits; also: potency is read from the fitted curve at half-maximal effect; % is scaled to controls: 0 for no effect and ±100 for the full control effect; nearly all actives have a fitted effect of over 55% in size
Target sequence (A8B2U2 whole entry, looked up): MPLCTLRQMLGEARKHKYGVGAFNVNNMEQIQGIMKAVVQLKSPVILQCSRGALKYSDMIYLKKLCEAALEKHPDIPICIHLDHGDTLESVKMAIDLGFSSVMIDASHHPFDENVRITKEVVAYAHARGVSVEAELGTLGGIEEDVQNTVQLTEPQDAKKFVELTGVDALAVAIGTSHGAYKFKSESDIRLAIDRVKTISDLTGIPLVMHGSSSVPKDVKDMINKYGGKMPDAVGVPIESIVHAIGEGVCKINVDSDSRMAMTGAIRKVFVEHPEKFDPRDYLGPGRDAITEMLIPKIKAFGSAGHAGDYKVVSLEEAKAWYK
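40 nM FBPA preincubated 10 min at RT with compound (up to 57.5 uM final), then substrate plus GAPDH/TPI/NAD/arsenate coupling and diaphorase/resazurin added. Fluorescence read after 20 min at RT, 525/598 nm.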
Shiga toxin inh – Shiga toxin inhibition | inhibition, % at 38.7 µM | Vero cells, Shiga toxin protein synthesis inhibition reporter | 290,000 compounds, 9.2% hits | AID 2315; in the data active = inhibition mostly above about 28%, no sharp cut-off; inactive = mostly below about 43%; also: 0% is about no effect
LmPK inhibitor – LmPK (Leishmania mexicana) enzyme inhibition; Q27686; AID 1721; Potency, µM (titrated, usually from 57.5 µM), for inactives: at the highest dose activity change, negative = inhibition, usual class: inhibitors; 290,000 compounds, 0.37% hits; purified LmPK, Kinase-Glo ATP luminescence, 1 h; also: potency is read from the fitted curve at half-maximal effect; % is scaled to controls: 0 for no effect and ±100 for the full control effect
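qHTS format; LmPK 0.1 nM; substrates PEP 0.5 mM and ADP 0.1 mM. One-hour room-temperature incubation, then coupled luciferase luminescence; 0.5 nM enzyme wells mark activation.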
Sm TGR block – S. mansoni TGR enzyme inhibition | 360,000 compounds, 3% hits | Q962Y6 | Potency, µM (titrated, usually from 114 µM), inactives show at the highest dose activity change, negative = inhibition, actives largely listed as inhibitors | purified TGR, DTNB reduction, TNB absorbance 405 nm; also: potency is read from the fitted curve at half-maximal effect; % is scaled to controls: 0 for no effect and ±100 for the full control effect; nearly all actives have a fitted effect of over 60% in size
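Kinetic colorimetric format: TGR-catalysed, NADPH-driven DTNB reduction monitored via TNB absorbance. Enzyme dispensed at 20 nM; compound exposure 15 min at room temperature before reaction start.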
Cycloheximide cs – affects cycloheximide protein synthesis inhibition readout, counter-screen | cell reporter, cycloheximide protein synthesis inhibition counterscreen | max response, % | 300,000 compounds, 12% hits; in the data active = max response mostly above about 13%, no sharp cut-off; inactive = mostly below about 14%; also: read at 38.3 µM for the half of the compounds with a filed dose; 0% is about no effect
Starred values were filed as active, the others as inactive; ? = inconclusive; . = not tested or not shown; [ ] = dose if it differs, or a comment. Unless noted, calls follow the shape of the dose curve; as a rule, active = well fitted curve in the direction sought with a large enough effect; inconclusive = small, poorly fitted or top-dose-only effect, or another doubt; inactive = no such curve, though single readings can be large; an effect the other way counts as inactive or inconclusive.

SMILES | Tb PYK inh | FBPA Giardia inh | Shiga toxin inh | LmPK inhibitor | Sm TGR block | Cycloheximide cs
C=CCn1c(-c2ccc(OC)cc2)csc1=Nc1c(C)n(C)n(-c2ccccc2)c1=O | -4.9% | 1.2% | -22.3 | 4.7% | 0.0% | -3.7
CC(=O)NCC(=O)OCC(=O)Nc1nc(-c2ccccc2)cs1 | 1.6% | 0.9% | 63.4* | 0.1% | 6.6% | 16.3*
O=C(O)c1ccccc1-c1ccc(C=C2C(=O)N(c3ccccc3)C(=S)N(c3ccccc3)C2=O)o1 | ? | -13.5% | . | 17.7% | 8.91µM* | 12.5
CCCc1c(C(=O)N/N=C/c2cccs2)nnn1-c1nonc1N | -3.8% | 7.6% | 20.6 | 0.2% | 5.2% | 0.7
CCc1c(C)[nH]c(C(=O)OCc2ccccc2)c1C | 0.3% | -7.2% | 80.6* | 1.2% | -2.9% | 27.9*
O=C(O)C/C(=C\c1ccc(N2CCOCC2)c([N+](=O)[O-])c1)c1nc2ccccc2s1 | 1.4% | 7.3% | 28.4 | 2.4% | 0.5% | 20.4*
CN(C)C=Nc1nc2ccccc2nc1N1CCCC1 | -9.6% | -5.8% | 2.1 | -0.6% | 39.8µM* | 0.5
COc1ccc(-c2noc(N3CCC(C(=O)N(C)c4ccccc4)CC3)n2)cc1 | 1.5% | 7.6% | 12.5 | 2.3% | 10.5% | 8.2*
OCc1ccccn1 | -0.7% | . | . | . | . | .
COc1ccc(C)cc1NC(=O)c1cnc2n(c1=O)CCS2 | -6.2% | -5.0% | 6.0 | 2.8% | 5.1% | 10.1*
O=C(Nc1nccs1)c1ccc(CSc2ccccc2)o1 | 0.9% | . | 106.9* | -2.9% | -11.3% | 58.4*
CC1CC(CC(=O)NNc2nc(-c3ccccc3)cs2)C(=O)O1 (centres undefined) | -3.6% | 5.0% | -2.2 | 7.8% | -10.1% | -4.0
CCOc1cc(C2NC(=O)NC(O)(C(F)(F)F)C2C(=O)c2ccccc2)ccc1OC (centres undefined) | -2.5% | 11.9% | 25.9 | -0.3% | -2.0% | 15.2
O=C(NCCc1c[nH]c2ccccc12)c1cnc2n(c1=O)CCS2 | 0.6% | -0.1% | 58.8* | 0.0% | 0.9% | 30.5*
CCOc1ccc(C(C)=O)cc1COC(=O)CCc1cc(OC)c(OC)c(OC)c1 | 0.7% | 10.3% | 1.0 | 3.8% | -25.1% | -2.7
COc1ccc(OC)c(CCNC(=O)c2cc3cccc4c3n2CC(C)S4)c1 (centres undefined) | 6.7%[15.4 µM] | . | . | . | 5.8% | .
O=C(NNC(=S)Nc1ccccc1Cl)c1ccccc1 | 3.5% | ? | 77.6* | -3.3% | 0.0% | 43.3*
Cn1c(N)c(C(=O)COC(=O)c2cc(C3CC3)nc3ccccc23)c(=O)n(C)c1=O | -1.9% | -3.2% | -9.0 | 2.8% | -14.5% | -4.2
O=C(NC(=S)Nc1cccc2cc(O)ccc12)c1ccco1 | -1.4% | -24.0% | 32.8 | -0.7% | 10µM* | 13.2
S=C1NC2=C(CCC/C2=C\c2ccccc2)C(c2ccccc2)N1 (centres undefined) | ? | 0.8% | -1.7 | -4.1% | -34.7% | -1.3
Nc1nc(Cl)nc2ccc(Br)cc12 | -21.3% | -1.8% | 53.1* | -2.5% | -10.1% | 66.8*
Cc1cccc(OCC2=N/C(=C\N(C)C)C(=O)O2)c1 | -4.9% | -4.5% | 41.0 | 0.7% | -23.9% | 21.5*
CCCNC(=O)C1(C)CCCN(C(=O)c2cccnc2Oc2ccccc2)C1 (centres undefined) | -3.8% | . | . | . | . | .
COc1ccc(OC)c(CN2CCN(C(=O)[C@@H](NC(=O)c3cccc(C)c3)C(C)C)CC2)c1 | 3.3% | . | . | . | 2.1% | .
CC[C@H](C)[C@H](NC(=O)[C@H](CO)NC(=O)[C@H](CC(C)C)NC(=O)[C@H](CO)NC(=O)[C@@H]1CCCN1C(=O)[C@H](CC(N)=O)NC(=O)[C@@H](N)CC(=O)O)C(=O)N[C@@H](CC(=O)O)C(=O)N[C@@H](CC(C)C)C(=O)N[C@H](C(=O)N[C@@H](Cc1ccccc1)C(=O)N[C@@H](Cc1cnc[nH]1)C(=O)N[C@@H](CC(C)C)C(=O)N[C@@H](CC(C)C)C(=O)N[C@@H](CCCNC(=N)N)C(=O)N[C@H](C(=O)N[C@@H](CC(C)C)C(=O)N[C@@H](CC(C)C)C(=O)N[C@@H](CCC(=O)O)C(=O)N[C@@H](CC(C)C)C(=O)N[C@@H](C)C(=O)N[C@@H](CCCNC(=N)N)C(=O)N[C@H](C(=O)N[C@@H](CCC(N)=O)C(=O)N[C@@H](CO)C(=O)N[C@@H](CCC(N)=O)C(=O)N[C@@H](CCCNC(=N)N)C(=O)N[C@@H](CCC(=O)O)C(=O)N[C@@H](CCCNC(=N)N)C(=O)N[C@@H](C)C(=O)N[C@@H](CCC(=O)O)C(=O)N[C@@H](CCC(N)=O)C(=O)N[C@@H](CC(N)=O)C(=O)N[C@@H](CCCNC(=N)N)C(=O)N[C@H](C(=O)N[C@H](C(=O)N[C@@H](Cc1ccccc1)C(=O)N[C@@H](CC(=O)O)C(=O)N[C@@H](CO)C(=O)N[C@H](C(N)=O)C(C)C)[C@@H](C)CC)[C@@H](C)CC)[C@@H](C)O)[C@@H](C)O)[C@@H](C)O | . | 4.9% | 16.7* | . | . | -6.6
Cc1nn(C)cc1CNC(=O)Nc1ccc(Cl)c(Cl)c1 | -5.2% | 3.6% | 57.6* | 5.8% | -1.3% | 43.6*
O=C(c1ccccc1Cl)N1CCC(N2CCC(C(=O)N3CCCC3)CC2)CC1 | 2.5% | -17.2% | 36.0 | 2.8% | -10.7% | 23.7*

High-throughput results (PubChem)
